Experimental data published in the supplement of paper PMC8728848.
The sample as a whole holds a higher share of the strongest signals than the screen did.

How the values were obtained:
Test in all cases: glycan array binding signal (z-score within array); higher = stronger binding
Conditions in all cases: glycan notation: IUPAC condensed, linker removed
[1] = target: Fuc(a1-2)Gal(b1-3)GalNAc(a1-3)[Fuc(a1-2)]Gal(b1-4)Glc
Procedure, shortened: (§1)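 The binding signal is a Z-score computed within each array and averaged over linkers. Arrays of the same protein sequence at different concentrations or buffers were also averaged together. Data originate from 3228 arrays in the Consortium for Functional Glycomics database, kept only where the protein sequence was available.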

[2] = target: Fuc(a1-2)Gal(b1-3)GlcNAc
Procedure, shortened: as §1

[3] = target: Fuc(a1-2)Gal(b1-3)GlcNAc(b1-3)[Neu5Ac(a2-6)Gal(b1-4)GlcNAc(b1-6)]Gal(b1-4)Glc
Procedure, shortened: as §1

[4] = target: Fuc(a1-2)Gal(b1-3)[Fuc(a1-4)]GlcNAc(b1-3)[Fuc(a1-3)[Gal(b1-4)]GlcNAc(b1-6)]Gal(b1-4)Glc
Procedure, shortened: as §1

[5] = target: Fuc(a1-2)Gal(b1-4)GlcNAc(b1-2)Man
Procedure, shortened: as §1

[6] = target: Fuc(a1-2)Gal(b1-4)GlcNAc(b1-2)[Fuc(a1-2)Gal(b1-4)GlcNAc(b1-4)]Man(a1-3)[Fuc(a1-2)Gal(b1-4)GlcNAc(b1-2)Man(a1-6)]Man(b1-4)GlcNAc(b1-4)GlcNAc
Procedure, shortened: as §1

[7] = target: Fuc(a1-2)Gal(b1-4)GlcNAc(b1-3)[Fuc(a1-3)[Gal(b1-4)]GlcNAc(b1-6)]Gal(b1-4)Glc
Procedure, shortened: as §1

[8] = target: Fuc(a1-2)[GalNAc(a1-3)]Gal(b1-4)GlcNAc(b1-6)GalNAc
Procedure, shortened: as §1

[9] = target: Fuc(a1-3)[Gal(b1-4)]GlcNAc(b1-2)Man(a1-3)[Fuc(a1-3)[Gal(b1-4)]GlcNAc(b1-2)Man(a1-6)]Man(b1-4)GlcNAc(b1-4)[Fuc(a1-6)]GlcNAc
Procedure, shortened: as §1

[10] = target: Fuc(a1-3)[Gal(b1-4)]GlcNAc(b1-6)[Gal(b1-3)GlcNAc(b1-3)]Gal(b1-4)Glc
Procedure, shortened: as §1

[11] = target: Fuc(a1-3)[GalNAc(b1-4)]GlcNAc
Procedure, shortened: as §1

[12] = target: Fuc(a1-4)GlcNAc
Procedure, shortened: as §1

[13] = target: Gal(a1-3)Gal(b1-4)GlcNAc(b1-6)GalNAc
Procedure, shortened: as §1

[14] = target: Gal(a1-3)GalNAc
Procedure, shortened: as §1

[15] = target: Gal(b1-3)GalNAc(b1-4)Gal(b1-4)Glc
Procedure, shortened: as §1

[16] = target: Gal(b1-3)GlcNAc(b1-3)Gal(b1-4)GlcNAc(b1-6)[Gal(b1-3)GlcNAc(b1-3)]Gal(b1-4)Glc
Procedure, shortened: as §1

[17] = target: Gal(b1-3)GlcNAc(b1-3)Gal(b1-4)[Fuc(a1-3)]GlcNAc(b1-6)[Gal(b1-3)GlcNAc(b1-3)]Gal(b1-4)Glc
Procedure, shortened: as §1

[18] = target: Gal(b1-3)[GlcNAc(b1-6)]GalNAc
Procedure, shortened: as §1

[19] = target: Gal(b1-4)GlcNAc(b1-2)[Gal(b1-4)GlcNAc(b1-6)]Man(a1-6)[GlcNAc(b1-4)][Gal(b1-4)GlcNAc(b1-2)Man(a1-3)]Man(b1-4)GlcNAc(b1-4)GlcNAc
Procedure, shortened: as §1

[20] = target: Gal(b1-4)GlcNAc(b1-3)Gal(b1-4)Glc
Procedure, shortened: as §1

[21] = target: Gal(b1-4)GlcNAc(b1-3)Gal(b1-4)GlcNAc(b1-3)Gal(b1-4)GlcNAc(b1-3)Gal(b1-4)GlcNAc(b1-3)Gal(b1-4)GlcNAc(b1-2)Man(a1-3)[Gal(b1-4)GlcNAc(b1-3)Gal(b1-4)GlcNAc(b1-3)Gal(b1-4)GlcNAc(b1-3)Gal(b1-4)GlcNAc(b1-3)Gal(b1-4)GlcNAc(b1-2)Man(a1-6)]Man(b1-4)GlcNAc(b1-4)GlcNAc
Procedure, shortened: as §1

[22] = target: Gal(b1-4)GlcNAc(b1-3)Gal(b1-4)[Fuc(a1-3)]GlcNAc(b1-3)Gal(b1-4)[Fuc(a1-3)]GlcNAc
Procedure, shortened: as §1

[23] = target: Gal(b1-4)GlcNAc(b1-6)Gal(b1-4)GlcNAc
Procedure, shortened: as §1

[24] = target: Gal3S(b1-4)Glc
Procedure, shortened: as §1

[25] = target: Gal3S(b1-4)[Fuc(a1-3)]GlcNAc
Procedure, shortened: as §1

[26] = target: Gal6S(b1-4)GlcNAc6S
Procedure, shortened: as §1

[27] = target: Glc(a1-6)Glc(a1-6)Glc(a1-6)Glc
Procedure, shortened: as §1

[28] = target: GlcNAc(b1-3)Gal(b1-4)GlcNAc(b1-2)Man(a1-3)[GlcNAc(b1-3)Gal(b1-4)GlcNAc(b1-2)Man(a1-6)]Man(b1-4)GlcNAc(b1-4)GlcNAc
Procedure, shortened: as §1

[29] = target: GlcNAc(b1-3)Gal(b1-4)GlcNAc(b1-3)Gal(b1-4)GlcNAc
Procedure, shortened: as §1

[30] = target: GlcNAc(b1-3)Gal(b1-4)GlcNAc(b1-3)Gal(b1-4)GlcNAc(b1-2)[GlcNAc(b1-3)Gal(b1-4)GlcNAc(b1-3)Gal(b1-4)GlcNAc(b1-6)]Man(a1-6)[GlcNAc(b1-3)Gal(b1-4)GlcNAc(b1-3)Gal(b1-4)GlcNAc(b1-2)Man(a1-3)]Man(b1-4)GlcNAc(b1-4)[Fuc(a1-6)]GlcNAc
Procedure, shortened: as §1

B1: Epf (Streptococcus pyogenes) (protein)
chain: GDHGPEFNGVMVVKAAEAEELPDDLMNFKGTWEVSADGSSGRFFSKGATDSYVFHLIPAKDVKKPGWREHNEVKDSYIKIDKQSIAARYKTSTTAPYSVAFKVNTKSLIKDHDYKITFEQGQIASGITVDYRIGSAFNKTTDDSFKISDESKYASNVKIEGEEQGFKQREQGDKTISFRTLKEGPMSLVLLSKVEKKPQGDLDVEFKNLKIIDVTNPSQLDKGVAYVGNKNVQLTLKSDDGRTNFEGDEISLFNSRGELLQTVTVTKDQQNPISITLSEDQAKSLKNKEKLKVSIKQKQSKKTSKDFFFEVGIDPKVEAKQKEKLLELDKVKKQIEDSINGDAWLPEKPVDLQGDHGLSAWSHPQFEK
glycan array binding signal (z-score) [1]: -0.202 | glycan array binding signal (z-score) [2]: -0.175 | glycan array binding signal (z-score) [3]: 0.514 | glycan array binding signal (z-score) [4]: 3.33 | glycan array binding signal (z-score) [5]: 0.654 | glycan array binding signal (z-score) [6]: -0.184 | glycan array binding signal (z-score) [7]: 2.21 | glycan array binding signal (z-score) [8]: -0.052 | glycan array binding signal (z-score) [9]: -0.996 | glycan array binding signal (z-score) [10]: -2.21 | glycan array binding signal (z-score) [11]: 2.73 | glycan array binding signal (z-score) [12]: -0.354 | glycan array binding signal (z-score) [13]: -1.75 | glycan array binding signal (z-score) [14]: 0.627 | glycan array binding signal (z-score) [15]: -0.182 | glycan array binding signal (z-score) [16]: 2.25 | glycan array binding signal (z-score) [17]: 3.16 | glycan array binding signal (z-score) [18]: 0.807 | glycan array binding signal (z-score) [19]: 3.4 | glycan array binding signal (z-score) [20]: -1.14 | glycan array binding signal (z-score) [21]: 2.53 | glycan array binding signal (z-score) [22]: -1.31 | glycan array binding signal (z-score) [23]: -0.547 | glycan array binding signal (z-score) [24]: 1.73 | glycan array binding signal (z-score) [25]: 1 | glycan array binding signal (z-score) [26]: 2.34 | glycan array binding signal (z-score) [27]: 0 | glycan array binding signal (z-score) [28]: -0.562 | glycan array binding signal (z-score) [29]: 0.659 | glycan array binding signal (z-score) [30]: 0.082
